Results on seven compounds are retold here after PubChem BioAssay (Tox21).

Experiment [1] is described as follows: Nuclear factor erythroid 2-related factor 2/antioxidant responsive element (Nrf2/ARE) small molecule agonists: qHTS cell viability counter screen in human keratinocytes (AID 1919968; active = well fitted curve in the direction sought with a large enough effect in the repeat runs; an effect the other way counts as inactive or inconclusive; note: nearly all actives have a fitted effect of over 55% in size). The essentials:
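In human HaCaT keratinocytes stably expressing an ARE-driven luciferase, compound exposure lasted 23 h at 37 C under 5% CO2. Viable cells are quantified with a protease-based fluorogenic reagent (CellTiter-Fluor) read 1 h after addition.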

Experiment [2] in a line: Nuclear factor erythroid 2-related factor 2/antioxidant responsive element (Nrf2/ARE) small molecule agonists: luciferase reporter gene qHTS assay in human keratinocytes (AID 1919969). Note: nearly all actives have a fitted effect of over 35% in size.
For experiment [3], the target named is Gonadotropin-releasing hormone receptor (Homo sapiens) (UniProt P30968). Kind of experiment: Human gonadotropin-releasing hormone receptor (GnRHR) small molecule agonists, calcium flux assay in GnRHR-HEK293 cells (AID 1920063). Note: nearly all actives have a fitted effect of over 35% in size. The essentials: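 Intracellular calcium rise is the read-out: engineered human GnRHR HEK293 cells, dye-loaded, are exposed to DMSO-dissolved compounds and fluorescence at Ex/Em 480/540 is tracked for 3 min.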

For experiment [4], the target named is KiSS-1 receptor (Homo sapiens) (UniProt Q969F8). Kind of experiment: Human kisspeptin (KISS1R) small molecule agonists, calcium flux assay in KISS1R-HEK293 cells (AID 1920064; active = well fitted curve in the direction sought with a large enough effect in the repeat runs; an effect the other way counts as inactive or inconclusive). A digest of the protocol: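 Concentration-response testing used 15 concentrations in triplicate on human KISS1R-expressing HEK293 cells. Calcium-dependent fluorescence (Ex/Em 480/540) was followed kinetically for 3 min after compound transfer.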

A short description of experiment [5]: p53 small molecule agonists, cell-based qHTS assay with human liver microsomes (AID 1963577). A digest of the protocol:
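Fluorescence of the beta-lactamase reporter in p53RE-bla cells, detected with LiveBLAzer substrate (2 h, room temperature, dark), served as the read-out after 16 h compound exposure at 37 C with human liver microsomes and NADPH, each 0.5 mg/mL final.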

Experiment [6] can be described thus: p53 small molecule agonists, cell-based qHTS assay with human liver microsomes: qHTS cell viability counter screen (AID 1963579). Note: nearly all actives have a fitted effect of over 45% in size. The essentials: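 Cytotoxicity counter screen: p53RE-bla, 4,000 cells/well; 5 h settle, 37 C/5% CO2; cpd + HLM 0.5 mg/mL + NADPH 0.5 mg/mL (final); 16 h, 37 C; CellTiter-Glo, 30 min RT, luminescence.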
Experiment [7] is described as follows: p53 small molecule agonists, cell-based qHTS assay with rat liver microsomes: qHTS cell viability counter screen (AID 1963580). Note: nearly all actives have a fitted effect of over 45% in size. A digest of the protocol:
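Luminescent ATP readout (CellTiter-Glo, 30 min at room temperature) reports viability of p53RE-bla HCT-116 cells after 16 h at 37 C with test compounds under metabolic activation by rat liver microsomes and NADPH at 0.5 mg/mL final each.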

The nature of experiment [8]: p53 small molecule agonists, cell-based qHTS assay: qHTS cell viability counter screen (AID 1963581). Note: nearly all actives have a fitted effect of over 45% in size. The essentials:
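Luminescence from CellTiter-Glo, reflecting ATP content, serves as the cytotoxicity measure; it is taken after the 2 h reporter substrate step in HCT-116 p53RE-bla cells dosed for 16 h at 37 C.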

The nature of experiment [9]: p53 small molecule agonists, cell-based qHTS assay (AID 1963582; active = well fitted activation curve with a large enough effect in the signal ratio in the repeat runs, not every such curve was filed as active; the % refers to the signal ratio). The essentials: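 After plating, p53RE-bla cells sat 5 h in the incubator; compounds or DMSO vehicle were pinned in; a 16 h incubation at 37 C followed; FRET substrate was added and, 2 h later at RT, fluorescence was measured.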
Experiment [10] deals with 5-hydroxytryptamine receptor 2A (Homo sapiens) (UniProt P28223). Kind of experiment: 5-hydroxytryptamine receptor 2A (HTR2A) small molecule antagonists, cell-based qHTS assay (AID 1963586). Note: nearly all actives have a fitted effect of over 45% in size. The essentials:
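CHO cells stably expressing human HTR2A were plated for 18 h at 37 C, then loaded with calcium dye for 1 h. Compounds were preincubated 5 min at room temperature before DOI (4 nM solution) was added. Kinetic fluorescence was read for 3 min.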

The target is the same in experiment [11]. Nature of the experiment: 5-hydroxytryptamine receptor 2A (HTR2A) small molecule agonists, cell-based qHTS assay (AID 1963587). Note: nearly all actives have a fitted effect of over 30% in size. The essentials: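 HTR2A-CHO cells, plated 18 h at 37 C/5% CO2, dye-loaded 1 h at 37 C; compounds in DMSO added by pin tool (agonist mode). Intracellular calcium flux read as kinetic fluorescence on FDSS over 2 min at 1 s intervals.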

The target in experiment [12] is Muscarinic acetylcholine receptor M1 (Homo sapiens) (UniProt P11229). Kind of experiment: Cholinergic receptor muscarinic 1 (CHRM1) small molecule antagonists, cell-based qHTS assay (AID 1963588). Note: nearly all actives have a fitted effect of over 40% in size. Note: potency is the fitted concentration of half-maximal effect. A digest of the protocol:
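Compounds were tested at 15 concentrations in three independent runs. Dye-loaded CHRM1-CHO cells were exposed 5 min at room temperature before stimulation by acetylcholine added at 50nM. Intracellular calcium was read kinetically on FDSS for 3 min.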

Experiment [13] shares this target. Nature of the experiment: Cholinergic receptor muscarinic 1 (CHRM1) small molecule agonists, cell-based qHTS assay (AID 1963589). Note: nearly all actives have a fitted effect of over 35% in size. A digest of the protocol: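 Fluorescent calcium dye reports M1 activation in stably transfected CHO cells. Compounds, 15 concentrations, added after 1 h dye loading at 37 C; kinetic reading at 1 sec intervals.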
A short description of experiment [14]: cAMP Responsive Elements (CRE) small molecule agonists, cell-based qHTS assay (AID 1963590). The essentials:
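Compound exposure lasted 3 h at 37 C/5% CO2 in CRE-bla HEK 293T cells grown in assay medium with 10% dialyzed FBS and 25 mM HEPES. Reporter signal came from LiveBLAzer B/G FRET substrate, 2 h, room temperature.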

Experiment [15] in a line: cAMP Responsive Elements (CRE) small molecule antagonists, cell-based qHTS assay (AID 1963591; active = well fitted inhibition curve with a large enough effect in the signal ratio in the repeat runs, not every such curve was filed as active; the % refers to the signal ratio). The essentials: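 Stimulation used NKH477 at a final 0.25 uM for 3 h in compound-treated CRE-bla HEK293T cells, seeded 18 h beforehand. Reporter activity was measured with LiveBLAzer B/G FRET substrate after 2 h at room temperature.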
Experiment [16] concerns the target D(2) dopamine receptor (Homo sapiens) (UniProt P14416). Kind of experiment: Dopamine D2 receptor (DRD2) small molecule agonists, cell-based qHTS assay (AID 1963594). Note: nearly all actives have a fitted effect of over 35% in size. The essentials: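 HEK293 cells stably expressing DRD2 were cultured 24 h at 37 C, then given Ro20-1724 (0.1 mM final) and compounds for 10 min at room temperature. NKH477 (200nM) was then added for 30 min. cAMP was read by HTRF.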

The target is the same in experiment [17]. Kind of experiment: Dopamine D2 receptor (DRD2) small molecule antagonists, cell-based qHTS assay (AID 1963595; active = well fitted inhibition curve with a large enough effect in the signal ratio in the repeat runs, with a control signal flat; the % refers to the signal ratio). A digest of the protocol:
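HEK293 cells stably expressing DRD2, preincubated with 0.1 mM Ro20-1724 and compounds 10 min, were stimulated with 200 nM NKH477 plus 12 nM quinpirole for 30 min at room temperature; cAMP measured by HTRF (665/620 nm).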

Experiment [18] is described as follows: G protein-coupled receptor (GPCR) small molecule agonists, calcium flux assay: HEK293 wild type cell line counter screen (AID 1920065). The essentials:
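Fluorescence intensity signals activation. After overnight (18 h) culture and a 1 h calcium dye load at 37 C, compounds are added by pin tool and the plate read at 480/540 nm for 3 min in 1 s steps.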

The nature of experiment [19]: p53 small molecule agonists, cell-based qHTS assay with rat liver microsomes (AID 1963578). The essentials:
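Cells carrying a p53 response element–beta-lactamase reporter were plated and rested 5 h, then dosed with compound in DMSO plus rat liver microsomes and NADPH, each at 0.5 mg/mL final. After 16 h at 37 C, LiveBLAzer substrate was added for 2 h.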

The target of experiment [20] is Beta-2 adrenergic receptor (Homo sapiens) (UniProt P07550). Kind of experiment: Adrenergic beta2 receptor (ADRB2) small molecule antagonists, cell-based qHTS assay (AID 1963592). Note: series mostly up to about 92 µM; nearly all actives have a fitted effect of over 50% in size. A digest of the protocol: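 Assay format: CHO-ADRB2 cells, 18-20hr seeding at 37C/5% CO2, then compound plus 1nM isoproterenol agonist mix for 0.5hr RT. Homogeneous time-resolved fluorescence cAMP detection after 1hr, expressed as 665/615 nm ratio.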

The structures appear in SMILES notation. Results filed as inconclusive are left out. Calls of active or inactive are those of the source. Unless noted, calls come from the whole dose curve.

Sequence of 5-hydroxytryptamine receptor 2A (Homo sapiens) (P28223 whole entry, looked up): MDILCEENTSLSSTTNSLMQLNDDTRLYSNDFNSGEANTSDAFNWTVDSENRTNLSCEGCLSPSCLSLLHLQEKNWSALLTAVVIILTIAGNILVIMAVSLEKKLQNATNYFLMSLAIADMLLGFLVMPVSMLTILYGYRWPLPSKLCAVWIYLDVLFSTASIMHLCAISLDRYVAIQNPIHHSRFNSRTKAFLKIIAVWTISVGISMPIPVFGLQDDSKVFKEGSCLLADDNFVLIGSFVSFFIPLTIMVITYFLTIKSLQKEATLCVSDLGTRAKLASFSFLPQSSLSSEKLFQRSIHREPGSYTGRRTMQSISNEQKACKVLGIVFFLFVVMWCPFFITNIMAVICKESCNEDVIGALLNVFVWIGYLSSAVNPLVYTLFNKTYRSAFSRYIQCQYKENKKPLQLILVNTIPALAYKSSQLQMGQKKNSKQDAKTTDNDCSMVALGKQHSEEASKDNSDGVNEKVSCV
Sequence of Muscarinic acetylcholine receptor M1 (Homo sapiens) (P11229 whole entry, looked up): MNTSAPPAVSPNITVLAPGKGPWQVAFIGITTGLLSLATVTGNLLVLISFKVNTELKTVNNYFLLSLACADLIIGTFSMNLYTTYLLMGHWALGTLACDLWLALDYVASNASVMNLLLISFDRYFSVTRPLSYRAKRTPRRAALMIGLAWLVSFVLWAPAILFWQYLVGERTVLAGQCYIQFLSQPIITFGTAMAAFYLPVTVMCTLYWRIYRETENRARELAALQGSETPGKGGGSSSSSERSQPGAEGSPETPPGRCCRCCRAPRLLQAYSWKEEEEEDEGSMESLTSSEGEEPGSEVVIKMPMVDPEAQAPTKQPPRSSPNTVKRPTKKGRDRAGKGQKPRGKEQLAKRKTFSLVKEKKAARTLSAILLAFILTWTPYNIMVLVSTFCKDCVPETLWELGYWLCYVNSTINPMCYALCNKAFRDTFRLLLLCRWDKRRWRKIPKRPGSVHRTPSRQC
Sequence of Gonadotropin-releasing hormone receptor (Homo sapiens) (P30968 whole entry, looked up): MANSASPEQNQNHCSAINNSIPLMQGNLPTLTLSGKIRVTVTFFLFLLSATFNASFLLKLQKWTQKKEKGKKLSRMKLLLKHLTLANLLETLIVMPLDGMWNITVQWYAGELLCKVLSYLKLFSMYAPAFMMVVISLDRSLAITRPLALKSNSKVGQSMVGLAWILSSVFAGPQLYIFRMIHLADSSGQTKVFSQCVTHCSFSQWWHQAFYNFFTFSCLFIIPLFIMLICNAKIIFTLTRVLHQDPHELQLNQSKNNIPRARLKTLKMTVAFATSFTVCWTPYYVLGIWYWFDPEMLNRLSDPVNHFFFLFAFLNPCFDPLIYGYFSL
Sequence of D(2) dopamine receptor (Homo sapiens) (P14416 whole entry, looked up): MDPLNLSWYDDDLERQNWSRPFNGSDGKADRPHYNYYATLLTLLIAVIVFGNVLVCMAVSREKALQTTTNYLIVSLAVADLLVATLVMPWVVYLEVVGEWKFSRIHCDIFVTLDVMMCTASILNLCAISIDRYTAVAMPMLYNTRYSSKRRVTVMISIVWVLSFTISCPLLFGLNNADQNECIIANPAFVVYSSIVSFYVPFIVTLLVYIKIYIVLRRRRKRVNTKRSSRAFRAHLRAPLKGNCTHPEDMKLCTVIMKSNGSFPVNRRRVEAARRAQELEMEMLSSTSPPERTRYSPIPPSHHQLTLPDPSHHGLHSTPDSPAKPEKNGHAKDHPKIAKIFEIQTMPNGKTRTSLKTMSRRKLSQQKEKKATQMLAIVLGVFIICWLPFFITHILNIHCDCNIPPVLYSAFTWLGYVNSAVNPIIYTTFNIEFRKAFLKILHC
Sequence of KiSS-1 receptor (Homo sapiens) (Q969F8 whole entry, looked up): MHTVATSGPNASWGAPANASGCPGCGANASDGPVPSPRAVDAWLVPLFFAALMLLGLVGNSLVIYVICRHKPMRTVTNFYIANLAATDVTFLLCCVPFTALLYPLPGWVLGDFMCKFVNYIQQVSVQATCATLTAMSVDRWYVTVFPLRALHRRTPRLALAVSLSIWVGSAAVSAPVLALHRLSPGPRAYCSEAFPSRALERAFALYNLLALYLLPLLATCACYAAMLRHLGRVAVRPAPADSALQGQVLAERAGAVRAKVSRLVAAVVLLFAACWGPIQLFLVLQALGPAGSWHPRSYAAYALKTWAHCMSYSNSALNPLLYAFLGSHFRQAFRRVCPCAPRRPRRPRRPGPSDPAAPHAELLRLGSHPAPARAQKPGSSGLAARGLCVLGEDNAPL
Sequence of Beta-2 adrenergic receptor (Homo sapiens) (P07550 whole entry, looked up): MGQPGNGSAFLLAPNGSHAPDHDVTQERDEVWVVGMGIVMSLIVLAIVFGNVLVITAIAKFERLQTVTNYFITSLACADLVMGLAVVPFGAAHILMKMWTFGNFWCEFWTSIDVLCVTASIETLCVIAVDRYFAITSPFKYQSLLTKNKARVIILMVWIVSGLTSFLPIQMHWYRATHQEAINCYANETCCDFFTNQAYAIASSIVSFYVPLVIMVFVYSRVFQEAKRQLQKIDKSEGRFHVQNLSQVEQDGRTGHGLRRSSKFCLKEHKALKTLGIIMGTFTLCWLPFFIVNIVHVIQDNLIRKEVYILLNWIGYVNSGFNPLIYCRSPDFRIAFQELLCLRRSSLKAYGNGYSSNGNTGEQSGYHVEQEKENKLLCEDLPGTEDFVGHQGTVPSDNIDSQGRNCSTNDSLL

As to `CCN(CC)c1cccc(C)c1`, the Potency result in experiment [1], in experiment [2], in experiment [3], in experiment [5], in [6] and in [7] was “inactive” each time. The Potency entry in [8], in experiment [9], in [10], in experiment [11], in experiment [12] and in experiment [13] was “inactive” in each case. For the same compound, the Potency result in [14], in experiment [15], in experiment [16] and in [17] was “inactive” in each case. In addition, the outcome in [4] was inactive.

With `COc1c(N2C[C@@H]3CCCN[C@@H]3C2)c(F)cc2c(=O)c(C(=O)O)cn(C3CC3)c12`, the Potency entry in [1], in [2], in [3], in [5], in experiment [19] and in [6] was “inactive” throughout. Further, the Potency result in experiment [7], in experiment [8], in [9], in [10], in experiment [11] and in experiment [13] was “inactive” in each case. The Potency result in experiment [14], in experiment [15] and in [17] was “inactive” throughout. In addition, the result in [18] was inactive. In [12], the Potency was 6.5 µM (active).

For the compound `c1ccc(CNc2ncnc3nc[nH]c23)cc1`, the Potency result in experiment [1], in [2], in [3], in experiment [5], in [19] and in experiment [6] was “inactive” each time. Moreover, the Potency entry in experiment [7], in experiment [8], in [9], in experiment [10], in experiment [11] and in experiment [12] was “inactive” each time. Also, the Potency entry in experiment [13], in experiment [14], in experiment [15], in experiment [16] and in experiment [17] was “inactive” in each case. In addition, in experiment [18], the result was inactive.

For the compound `O=S(=O)(c1ccccc1)c1ccc(Cl)cc1`, the Potency result in experiment [1], in experiment [2], in experiment [3], in [5], in experiment [19] and in experiment [7] was “inactive” each time. In addition, the Potency result in experiment [8], in experiment [9], in [10], in experiment [11], in experiment [12] and in [13] was “inactive” throughout. Further, the Potency result in experiment [14], in [15], in [20] and in experiment [16] was “inactive” in each case. Further, in experiment [4], the result was inactive.

In the case of `N#Cc1ccc(CC(=O)c2cccc(C(F)(F)F)c2)cc1`, the Potency entry in experiment [1], in [2], in experiment [3], in [19], in experiment [7] and in experiment [9] was “inactive” each time. The Potency result in [10], in experiment [11], in [13], in experiment [14], in [15] and in experiment [20] was “inactive” each time. Besides, the Potency entry in [16] and in [17] was “inactive” in each case. Moreover, the outcome in experiment [4] was inactive.

On to `COc1ncnc(NS(=O)(=O)c2ccc(N)cc2)c1OC`, for which the Potency result in experiment [1], in experiment [2], in [3], in experiment [5], in experiment [7] and in experiment [9] was “inactive” each time. The Potency result in experiment [14], in experiment [15], in [20], in [16] and in experiment [17] was “inactive” throughout. The result in experiment [4] was inactive.

`N#CSCC(=O)O`: the Potency result in experiment [1], in experiment [2], in experiment [3], in experiment [5], in experiment [19] and in [6] was “inactive” in each case. For the same compound, the Potency result in experiment [7], in experiment [8], in [9], in [10], in experiment [11] and in experiment [12] was “inactive” throughout. In addition, the Potency entry in [13], in experiment [14], in [15], in experiment [20], in experiment [16] and in [17] was “inactive” throughout. The outcome in [18] was inactive.
